# DT40 TDP1 CPT: growth inhibition of DT40 Tdp1-/-;hTDP1 cells with camptothecin (screen for TDP1 inhibitors) | chicken DT40 Tdp1-/-;hTDP1 cells + 20 nM CPT, ATP luminescence, 48 h | Potency, µM (top dose mostly 46.2 µM), without a hit: top-dose activity change, negative = growth inhibition, usual class: inhibitors | actives 12% (n = 420,000) | AID 686979; further: potency means the concentration at half of the fitted maximal effect; on the % scale 0 is the no-effect control and ±100 the full control effect; nearly all actives have a fitted effect of over 55% in size
#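 Chicken DT40 Tdp1-/- cells stably complemented with human TDP1 were seeded at 400 cells/well in medium containing 20 nM camptothecin, exposed to pin-transferred compounds, and grown at 37 °C for at least 48 hr. Viability was read as ATP luminescence.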
# HepG2 viability: HepG2 cytotoxicity, counter-screen for TGF-b inhibitors | HepG2 CAGA-GFP viability, ATP luminescence, 18 h | actives 0.76% (n = 410,000) | Potency, µM (doses to about 46.1 µM), for inactives: top-dose activity change, negative = cytotoxicity, hits mostly cytotoxic; further: potency means the concentration at half of the fitted maximal effect
#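 HepG2 CAGA-GFP cells (1000/well, DMEM with 1% FBS) received compound, then TGF-beta at 500 pg/mL final, and were incubated 18 hours at 37 degrees C. Viability was read by CellTiter-Glo luminescence. Media-only wells were set as complete cell-killing and DMSO as no toxicity.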
# IL1B secr inh: blocks inflammasome-driven IL-1 beta release | actives 4.7% (n = 360,000) | activity change, % at 57.5 µM | THP-1 LPS/ATP IL-1B secretion, AlphaLISA, 16 h; active compounds read low | AID 743279; in the data active means activity change below about -50%; inconclusive means mostly about -30% to -49%; further: on the % scale 0 is the no-effect control and ±100 the full control effect
#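 THP-1 cells pretreated 1 hr with compounds (up to 57.5 uM final), then stimulated with LPS (250 ng/mL final) plus ATP (1.25 mM final); secreted IL-1B measured by AlphaLISA after 16 hr, decreased signal indicating inhibition.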
# TGFb SMAD3 inh: TGF-b pathway inhibition. HepG2 CAGA-GFP TGF-b/SMAD3 reporter, GFP fluorescence, 18 h; TGF-beta stimulated, 500 pg/mL final. Potency, µM (highest dose often 46.1 µM), without a hit: at the top dose activity, negative = inhibition, usual class: inhibitors. actives 1.2% (n = 410,000). AID 588855; further: potency means the concentration at half of the fitted maximal effect; on the % scale 0 is the no-effect control and ±100 the full control effect; nearly all actives have a fitted effect of over 65% in size
#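 HEPG2 CAGA-GFP reporter cells (1000/well, DMEM with 1% FBS) received compounds, then recombinant TGF-beta at 500 pg/mL final for 18 hours at 37 degrees C. Per-cell GFP summed per well was normalised to unstimulated and stimulated DMSO controls before curve fitting.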
# DT40 TDP1 no CPT: qHTS for Inhibitors of human tyrosyl-DNA phosphodiesterase 1 (TDP1): qHTS in cells in absence of CPT. actives 15% (n = 420,000). DT40 Tdp1-/- hTDP1 cells, no CPT, ATP luminescence, 48 h. Potency, µM (highest dose often 46.2 µM), inactives show at the highest dose activity change, negative = growth inhibition, usual class: inhibitors. AID 686978, 2013; further: potency means the concentration at half of the fitted maximal effect; on the % scale 0 is the no-effect control and ±100 the full control effect; nearly all actives have a fitted effect of over 55% in size
#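 Compound effects on proliferation are scored in DT40 Tdp1-/-;hTDP1 cells in the absence of CPT. ATP levels (CellTiter-Glo luminescence) are recorded after a ≥48 hr, 37 °C incubation.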
# TDP1 inh: TDP1 (human) enzyme inhibition | Q9NUW8 | recombinant TDP1, AlphaScreen DNA substrate cleavage | Potency, µM (doses to about 130 µM), without a hit: top-dose activity change, negative = inhibition, actives largely listed as inhibitors | actives 0.28% (n = 350,000) | AID 485290; further: potency means the concentration at half of the fitted maximal effect; on the % scale 0 is the no-effect control and ±100 the full control effect; nearly all actives have a fitted effect of over 40% in size
# Target sequence (Q9NUW8 whole entry, looked up): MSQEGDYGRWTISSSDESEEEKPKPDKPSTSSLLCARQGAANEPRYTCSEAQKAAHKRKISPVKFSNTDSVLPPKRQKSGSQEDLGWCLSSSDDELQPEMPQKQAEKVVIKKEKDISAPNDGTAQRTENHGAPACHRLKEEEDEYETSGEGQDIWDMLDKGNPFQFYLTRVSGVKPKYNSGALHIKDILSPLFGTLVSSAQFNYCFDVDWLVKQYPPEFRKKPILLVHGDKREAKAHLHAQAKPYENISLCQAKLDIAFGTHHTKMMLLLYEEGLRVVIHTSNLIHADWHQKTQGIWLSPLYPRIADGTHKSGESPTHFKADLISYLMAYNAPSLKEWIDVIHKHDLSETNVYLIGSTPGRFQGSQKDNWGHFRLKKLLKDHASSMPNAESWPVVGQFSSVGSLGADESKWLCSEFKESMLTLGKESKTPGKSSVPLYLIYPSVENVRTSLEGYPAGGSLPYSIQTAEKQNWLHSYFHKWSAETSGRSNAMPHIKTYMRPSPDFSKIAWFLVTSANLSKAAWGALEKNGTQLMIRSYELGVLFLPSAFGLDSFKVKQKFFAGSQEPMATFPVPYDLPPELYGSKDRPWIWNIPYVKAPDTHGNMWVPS
#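 AlphaScreen read-out: signal falls as enzyme removes the 3' tyrosine-FITC from a 5'-biotinylated DNA oligo (15 nM, 5 min, RT). Enzyme was E. coli-made recombinant Tdp1 at 1 nM, exposed to compound for 15 min beforehand; beads 10 ug/ml, 10 min.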
# An asterisk follows results filed as active; ? = inconclusive; nt = no result given. A selection: hits, their analogues and other compounds. The true share with any hit is near 18%. Unless noted, the call rests on the fitted dose curve; in most records, active means well fitted curve in the direction sought with a large enough effect; inconclusive means small, poorly fitted or top-dose-only effect, or another doubt; inactive means no such curve, though single readings can be large; an effect the other way counts as inactive or inconclusive.
SMILES,DT40 TDP1 CPT,HepG2 viability,IL1B secr inh,TGFb SMAD3 inh,DT40 TDP1 no CPT,TDP1 inh
O=C(OCc1nnc(-c2ccccc2)o1)c1ccc(S(=O)(=O)NCc2ccco2)cc1,?,-24%,0,7%,23µM*,-3%
CCOC(=O)[C@]12CCCC=C1N(Cc1ccc(Cl)cc1Cl)C(=O)[C@H](CC(=O)NCc1cccc(C(F)(F)F)c1)C2,15µM*,nt,-55*,nt,18µM*,nt
CCCCNC(=O)C[C@@H]1C[C@@]2(C(=O)OCC)CCC=C2N(Cc2ccccc2)C1=O,-30%,nt,2,nt,-29%,nt
Cc1cc(SCC(=O)N2c3ccccc3NC(=O)CC2C)nc2ccccc12 (stereo not given),?,-33%,-9,-17%,16µM*,nt
COc1ccc(-c2csc(Nc3cc(C)ccn3)n2)cc1C,?,-18%,-7,-28%,?,nt
COc1ccc(S(=O)(=O)c2cc(NS(=O)(=O)c3ccc(Cl)cc3)c(C)c(C)c2O)cc1,-19%,-22%,nt,-5%,16µM*,1%
CCNC(=S)N(Cc1ccco1)Cc1cc2cc(OCC)ccc2[nH]c1=O,?,-5%,-17,-7%,?,0%
Cc1cc(/C=N\NC(=O)COc2cccc3cccnc23)c(C)n1-c1ccccc1,?,-26%,-4,?,-20%,0%
CN(C(=O)Cc1ccccc1OC(=O)c1ccccc1)c1ccccc1I,nt,8%,nt,-9%,nt,1%
O=C(Nc1ccccc1)Nc1ccc(Br)c(Cl)c1,?,-4%,?,?,16µM*,0%
Cc1ccc(-n2ncc(C(=O)NCCN3CCCC3)c2C2CCN(C(=O)OC(C)(C)C)CC2)cc1,23µM*,-45%,nt,0%,?,3%
Cc1cc(Nc2cccc(Cl)c2)nc2ccc(NC(=O)c3cccc(N(C)C)c3)cc12,13µM*,-28%,nt,-2%,7.3µM*,12%
O=C(NCC1CCN(Cc2ccccc2Cl)CC1)c1cc2ccc3cccnc3c2[nH]1,?,16µM*,nt,16µM*,16µM*,3%
Cc1cc(Nc2ccc(Br)cc2)nc(-c2ccccc2O)n1,?,-54%,-24,?,-25%,-4%
Cc1ccc(N2CCN(C(C(=O)Nc3c(C)cccc3C)c3cccc(F)c3)CC2)cc1 (stereo not given),?,nt,0,nt,?,nt
COc1ccc(CCN2C(=O)CC(Nc3ccc(N4CCOCC4)cc3)C2=O)cc1OC (stereo not given),0%,1%,-4,13%,2.3µM*,8%
CCCCNS(=O)(=O)c1ccc2nc(SCC(=O)Nc3ccccc3)[nH]c2c1,-1%,-22%,0,?,16µM*,5%
COc1ccc(-n2nnc3c(SCC(=O)NCc4ccco4)ncnc32)cc1,?,22%,-16,-19%,2.9µM*,4%
CCC/C(O)=C1\C(=O)CCCC1=NCCc1c(C)[nH]c2ccccc12,-24%,-25%,10,-10%,?,6%
COc1ccc(S(=O)(=O)NCCc2cn3nc(C)c(C)nc3n2)cc1F,3%,8%,-2,3%,15%,0%
COc1ccccc1NS(=O)(=O)c1cccc(C(=O)NC2CCN(Cc3ccccc3)CC2)c1,?,-18%,?,-25%,23µM*,0%
COc1ccc(Cn2c(NCC(C)C)nc3c2c(=O)n(C)c(=O)n3C)cc1,-10%,-20%,nt,3%,?,nt
CCC(CO)Oc1cc(NCc2ccccn2)c2ncn(C(C)C)c2c1 (stereo not given),-21%,0%,4,2%,-7%,2%
Cc1cccc(N2CCN(c3ccc4cc(S(=O)(=O)N5CCCCC5)ccc4n3)CC2C)c1 (stereo not given),12µM*,3%,42,4%,16µM*,0%
CCN(CC)C(=O)c1cccc(NC(=O)C2CCN(C(=O)c3cccs3)CC2)c1,-18%,13%,-7,3%,?,0%
SMILES,DT40 TDP1 CPT,HepG2 viability,IL1B secr inh,TGFb SMAD3 inh,DT40 TDP1 no CPT,TDP1 inh
CC(C)NC(=O)c1cc(-c2ccco2)nn1-c1ccc(Cl)cc1,?,0%,23,?,?,-2%
O=C(C[C@@H]1C/C=C\C[C@H](NC(=O)OCC2c3ccccc3-c3ccccc32)C(=O)OC[C@H]2CCCN2C1=O)N[C@H](CO)Cc1ccccc1,4.6µM*,-2%,-16,-38%,5.2µM*,-1%
O=C(Nc1cc(Cl)cc(Cl)c1)c1ccc(F)c(S(=O)(=O)NCc2ccccc2Cl)c1,-99%,-111%,nt,?,10µM*,8%
Cc1cc(C)cc(N2C(=O)CC(Sc3ccccc3C(=O)O)C2=O)c1 (stereo not given),4.1µM*,20%,6,?,18µM*,1%
O=C1C2C(c3ccccc3)CC=CC2[C@H](c2ccc(C(F)(F)F)cc2)N1Cc1ccccc1 (stereo not given in full),18µM*,-33%,-18,?,?,0%
CN(CC(=O)Nc1ccc(F)cc1)C(=O)COC(=O)/C=C/c1ccccc1[N+](=O)[O-],0%,8%,1,5%,2%,3%
Cc1ccc(NC(=O)Cn2cc(C(=O)C3CC3)c3ccccc32)cc1,-8%,1%,7,2%,1%,1%
CCOC(=O)[C@]12CCCC=C1N(Cc1ccco1)C(=O)[C@H](CC(=O)N1CCSCC1)C2,?,nt,2,nt,?,nt
CCN1CC(CN(C)Cc2nc(-c3ccc(C(F)(F)F)cc3)no2)CC1=O (stereo not given),?,-27%,-8,?,18µM*,1%
O=C1c2ccccc2C(=O)c2cc(S(=O)(=O)Nc3ccccc3)ccc21,15µM*,-104%,0,20µM*,21µM*,11%
CCc1ccc2nc(N(CCCN(C)C)C(=O)c3ccc(S(=O)(=O)N(C)C4CCCCC4)cc3)sc2c1,16µM*,-50%,-61*,?,?,7%
CCc1nc2ccc(C(=O)NCc3ccc(OC)cc3)cn2c1N(CCC(C)C)CCN(C)C,?,-38%,-15,-5%,16µM*,nt
O=c1[nH]c(=O)c2ncn(C3OC(CO)C(O)C3O)c2[nH]1 (stereo not given),2%,6%,nt,20%,-5%,3%
C[C@@H]1CN([C@@H](C)CO)C(=O)CCCn2cc(nn2)CO[C@H]1CN(C)S(=O)(=O)c1ccc2c(c1)OCCCO2,7%,9%,-7,-18%,4%,nt
